The list is not random: actives were taken first. Their share in the collection is about 7.3%.
KinaseGlo FLuc: counter-screen: inhibitors of Kinase-Glo firefly luciferase; Q27757; Kinase-Glo luciferase, ATP luminescence, 8 min; Potency, µM (highest dose often 38.3 µM), for the others: at the highest dose activity change, negative = inhibition, actives largely listed as inhibitors; hit rate 0.28% among 200,000; further: on the % scale 0 is the no-effect control and ±100 the full control effect; nearly all actives have a fitted effect of over 60% in size
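Compounds were added to a substrate mix at pH 7.2 (50 mM imidazole, 10 uM ATP, within the enzyme's linear range), followed by Kinase-Glo detection reagent; luminescence was measured after 8 minutes at ambient temperature.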
NPC1 promoter act: activators of NPC1 promoter. Huh7 NPC1 promoter luciferase reporter, 24 h. Potency, µM (titrated, usually from 9.22 µM), for the others: at the highest dose activation, usual class: activators. hit rate 2.4% among 320,000. AID 485313; further: % of control where 0% means no effect; nearly all actives have a fitted effect of over 60% in size
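Huh7 cells stably carrying NPC1 promoter–luciferase, plated in Opti-MEM with 10% FBS for 2 h, were exposed to compound in DMSO for 24 h at 37 °C; luciferase reagent was added for 10 min and luminescence read.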
SMN2 splice enh: increases expression of the SMN2 splice variant; HEK293 SMN2-luciferase splicing reporter, luminescence, 30-36 h; Potency, µM (highest dose often 46.1 µM), without a hit: top-dose activity change, positive = activation, usual class: activators; hit rate 2.8% among 210,000; further: % of control where 0% means no effect; nearly all actives have a fitted effect of over 55% in size
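qHTS luciferase splicing reporter: luminescence rises when SMN2 exon 7 is included in transfected HEK293 cells. Compound exposure lasted 30-36 h at 37C, with 4.5 mM final sodium butyrate as control, followed by a ONE-Glo read.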
FLuc counter: counter-screen for miR-21 project: firefly luciferase inhibitors or activators; purified FLuc, Km substrates, luminescence inhibition; Potency, µM (titrated, usually from 57.5 µM), inactives show at the top dose activity change, negative = inhibition, usual class: inhibitors; hit rate 6.9% among 360,000;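 further: plate controls were vehicle for no effect and reference inhibitor for full effect; nearly all actives have a fitted effect of over 55% in size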
Target sequence (P08659 whole entry, looked up): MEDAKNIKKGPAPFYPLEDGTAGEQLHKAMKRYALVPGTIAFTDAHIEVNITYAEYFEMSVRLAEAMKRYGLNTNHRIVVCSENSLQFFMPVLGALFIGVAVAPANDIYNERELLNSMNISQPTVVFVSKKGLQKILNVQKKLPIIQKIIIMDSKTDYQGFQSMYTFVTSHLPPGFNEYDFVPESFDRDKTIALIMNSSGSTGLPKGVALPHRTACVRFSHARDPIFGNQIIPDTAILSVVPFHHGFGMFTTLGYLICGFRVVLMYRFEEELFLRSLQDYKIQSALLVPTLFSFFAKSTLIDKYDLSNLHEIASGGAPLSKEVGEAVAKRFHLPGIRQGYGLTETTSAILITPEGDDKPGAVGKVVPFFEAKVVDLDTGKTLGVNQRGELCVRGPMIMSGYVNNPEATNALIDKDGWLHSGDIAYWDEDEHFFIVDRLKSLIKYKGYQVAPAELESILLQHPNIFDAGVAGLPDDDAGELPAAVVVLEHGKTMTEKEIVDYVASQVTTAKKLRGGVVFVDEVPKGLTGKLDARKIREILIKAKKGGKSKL
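Purified P. pyralis luciferase, 10 nM final, with Km-level 10 uM D-luciferin and 10 uM ATP in 50 mM Tris acetate pH 7.5, 10 mM Mg acetate, 0.01% Tween-20, 0.05% BSA; 6-point qHTS titration about 60 µM downward; luminescence read.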
Rab9 prom act: activators of Rab9 promoter. hit rate 2.8% among 320,000. Potency, µM (doses to about 9.22 µM), inactives show at the top dose activation, negative = inhibition, usual class: activators. AID 485297. Huh7 Rab9 promoter-luciferase reporter, luminescence, 24 h; further: % of control where 0% means no effect; nearly all actives have a fitted effect of over 60% in size
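Huh7 cells stably carrying a Rab9 promoter-luciferase reporter, 1500 cells per well in OP-MEM I with 10% FBS, treated with compound 24 hours at 37C. Luciferase activity read by luminescence after 10 minutes with Amplite reagent.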
Active calls of the source: *; ? = inconclusive; · = not tested or not shown; [ ] = dose if it differs, or a comment. The call rests on the fitted dose curve; in most records, active means well fitted curve in the direction sought with a large enough effect; inconclusive means small, poorly fitted or top-dose-only effect, or another doubt; inactive means no such curve, though single readings can be large; an effect the other way counts as inactive or inconclusive. Potency means the concentration at half of the fitted maximal effect.

SMILES	KinaseGlo FLuc	NPC1 promoter act	SMN2 splice enh	FLuc counter	Rab9 prom act
Nc1ccc2nc(-c3cccs3)[nH]c2c1	-23.5%	?	22.4µM*	10.7µM*	2.51µM*
Nc1ccc2nc3c(=O)n(C4CCCCC4)c(=O)[nH]c3nc2c1	·	?	·	12µM*	?
CN(C)c1cccc(C(=O)Nc2nc3ccccc3[nH]2)c1	·	0.447µM*	·	0.601µM*	0.316µM*
O=C(NCCCO)c1cc2c(cn1)[nH]c1ccccc12	·	28.4%	·	16.9µM*	?
CCN(CC)CCCCn1c(-c2ccccc2)nc2c(N(CCOC)CCOC)nc(C)nc21	-4.9%	·	-7.9%	·	·
O=C(NNS(=O)(=O)c1ccc(F)cc1)c1ccc2c(c1)OCO2	·	0.2%	·	5.3%	2.7%
COC(=O)C1CCN(C(=O)/C=C/c2ccc3c(c2)OCO3)CC1	·	0.794µM*	·	?	1.26µM*
O=C(NCc1cn2ccccc2n1)c1ccc2c(c1)OCO2	4.8%	-3.0%	-6.6%	-0.9%	2.0%
Cc1ccc(C(=O)/C=C/Nc2cccc([N+](=O)[O-])c2)o1	-6.0%	?	14.1µM*	5.36µM*	3.16µM*
Cc1ccc(NC(=O)c2sccc2C)nc1	·	0.891µM*	·	12µM*	0.501µM*
C/C(=N\Nc1ccc(F)cc1F)c1ccc(N2CCOCC2)cc1	0.9%	?	?	15.1µM*	?
CC(C)c1ccc(/C=C2\SC(=S)N(CCC(=O)NCCCn3ccnc3)C2=O)cc1	·	-7.2%	·	2.39µM*	-38.8%
Cc1ccc(NC(=O)c2oc3ccc(S(=O)(=O)N4CCCCC4)cc3c2C)c(C)c1	·	·	·	0.9%	·
COC(=O)c1c(C)sc(-c2c(-c3cccc(Cl)c3)[nH]c3c2c(=O)[nH]c(=O)n3C)c1O	·	·	·	-6.4%	·
COc1cccc(C(=O)Oc2ccc3ccc(=O)oc3c2)c1	·	-5.8%	·	5.36µM*	0.5%
COc1cc(OC)cc(C(=O)Nc2cccc3cccnc23)c1	·	-5.1%	·	?	-4.5%
CCc1cccc(C)c1NC(=O)CCS(=O)(=O)c1ccc2c(c1)oc(=O)n2C	·	·	·	-6.8%	·
COc1ccc(NC(=O)CCCN2C(=O)CCn3nc(-c4cn(C)c5ccccc45)cc32)cc1	·	·	·	3.5%	·
Cc1ccc2nc(-c3cccc(Br)c3)cc(C(=O)NC3=NCCS3)c2c1	2.7%	-0.8%	9.0%	5.36µM*	-0.1%
COc1ccc(-c2nnc(SCC(=O)/C(C#N)=C(\C)N)o2)cc1	-4.8%	0.708µM*	4.47µM*	0.953µM*	25.6%
CCCc1nnc(NC(=O)CC(=O)Nc2ccccc2C(=O)O)s1	-5.9%	24.3%	-10.6%	19µM*	-1.1%
Cn1c(=O)n(C)c2cc(N3CCCCC3)c(NC(=O)c3ccc(C(C)(C)C)cc3)cc21	·	·	-1.9%	0.7%	·
CCc1ccc(-c2cc(C(=O)NN3CCOCC3)c3ccccc3n2)s1	-11.6%	1.4%	12.4%	7.57µM*	1.0%
COc1ccc(-c2cc3ccccc3cn2)cc1	·	0.631µM*	·	0.849µM*	0.631µM*
C=CCC(O)(C#Cc1ccccc1)c1ccccc1 (stereo not drawn)	-1.6%	·	2.0%	·	·
SMILES	KinaseGlo FLuc	NPC1 promoter act	SMN2 splice enh	FLuc counter	Rab9 prom act
O=C1OCCC1Sc1nnnn1-c1ccccc1 (stereo not drawn)	-2.1%	-0.5%	-3.0%	2.2%	-8.1%
Cc1cccc(Cn2c(SCc3ccc(C(=O)N4CCCCCC4)cc3)nc3ccncc32)c1	·	·	-64.8%	?	·
CCCn1c(SCc2nc(-c3ccc(OC)cc3OC)no2)nnc1-c1ccc(Cl)cc1	·	·	-10.4%	?	·
O=C(Nc1nccs1)C1Cc2ccccc2CN1S(=O)(=O)c1ccc(F)cc1 (stereo not drawn)	1.5%	?	11.2µM*	23.9µM*	?
O=C(OCC(F)(F)F)c1cccc(COc2ccc3ccccc3c2)c1	-2.0%	1µM*	0.447µM*	3.38µM*	?
O=C(O)c1ccc(/C=N/NC(=O)c2cc(-c3ccc4c5c(cccc35)CC4)n[nH]2)cc1	-0.5%	-4.4%	4.1%	21.3µM*	-6.6%
Cc1cc(N2CCOCC2)n2ncc(-c3ccccc3Cl)c2n1	·	2.51µM*	·	2.69µM*	2.51µM*
Cc1ccc(C)c(NC(=O)c2cc(S(=O)(=O)N3CCN(c4cccc(Cl)c4)CC3)ccc2F)c1	·	·	·	1.1%	·
Fc1ccc(-c2nc3n(n2)Cc2ccccc2-3)cc1	11.2µM*	?	2.82µM*	0.601µM*	?
Cc1ccccc1OCc1nc2ccccc2n1C	·	3.16µM*	·	8.49µM*	3.98µM*
O=C(NCCCN1CCCCCC1)c1ccc2c(c1)sc1nc(-c3ccccc3)cn12	·	·	·	-1.4%	·
CN1CCN(/N=C/c2ccc(-c3ccccc3)cc2)CC1	-5.5%	3.55µM*	?	19µM*	?
CCC(=O)NCC(c1cccs1)S(=O)(=O)c1ccc(C)cc1 (stereo not drawn)	·	-1.9%	·	0.9%	-2.7%
CSc1ccc(/C=N/n2c(C)cc(C)cc2=O)cc1	-9.3%	?	?	15.1µM*	2.82µM*
COc1ccc(-c2nnc(SCC(=O)c3ccc(C)o3)o2)cc1	2.6%	-0.2%	-32.3%	?	1.7%
COc1ccc(-n2c(C)cc(/C=C/c3nc(O)c([N+](=O)[O-])c(=O)[nH]3)c2C)cc1	-2.0%	-5.4%	4.6%	?	10.3%
COc1ccc(NC(=O)CN2C(=O)CSC(C)C2=O)c(OC)c1 (stereo not drawn)	0.3%	-2.8%	-4.2%	0.5%	0.4%
CN(C)CCCNC(=O)/C(=N\O)c1ccccc1	-1.7%	-1.7%	-6.8%	5.7%	9.2%
CCOC(=O)C(=CNc1ccc(N2CCOCC2)cc1)C(=O)OCC	·	-2.9%	·	-11.5%	0.7%
COc1ccc2nc(NC(=O)c3cc(=O)c4cc(C)c(C)cc4o3)sc2c1	·	·	-0.3%	-14.2%	·
COc1ccccc1/C=N/NC(=O)c1cccc(OC(F)(F)C(F)F)c1	1.8%	-0.6%	19.3%	12µM*	-2.0%
Cc1ccc(NC(=O)Cc2nnc(SCC(=O)Nc3ccccc3)n2C)cc1	0.7%	1.4%	4.8%	19µM*	-5.7%
Cc1ccccc1Nc1oc(-c2ccccc2)nc1CCc1ccccc1	-0.2%	·	-4.8%	·	·
CC(=O)Nc1ccc(Nc2nc3ccc(C)cc3n3nnnc23)cc1	·	·	·	-3.2%	·
c1ccc(CCc2cccnc2)nc1	-8.6%[7.66 µM]	·	-3.7%[9.22 µM]	·	·
SMILES	KinaseGlo FLuc	NPC1 promoter act	SMN2 splice enh	FLuc counter	Rab9 prom act
O=C1/C(=C/c2ccc(O)c(O)c2)Oc2cc(O)ccc21	·	?	·	15.1µM*	20.2%
Cc1cc(/C=C(\C#N)C(=O)NC2CC2)c(C)[nH]1	-12.0%	3.98µM*	11.2µM*	12µM*	3.16µM*
CCOC(=O)N/N=C/C(Cl)=C/c1ccccc1	-2.0%	?	?	16.9µM*	?
CSc1ccc(/C=N/N2CCN(C)CC2)cc1	-6.9%	?	17.8µM*	21.3µM*	3.16µM*
CCN1C(=O)C(Cc2nc3ccccc3c(=O)n2-c2ccc(OC)cc2)c2ccccc21 (stereo not drawn)	·	·	-7.1%	2.2%	·
COc1cc(NC(=O)C2CCCCC2)c2ncccc2c1	-2.4%	5.8%	-6.3%	15.1µM*	15.5%
CN(Cc1ccccc1)S(=O)(=O)c1cc(Br)cc2c1N(C(=O)C1CC1)CC2	·	·	-8.7%	2.9%	·

Screens from PubChem.
